From PMC4552634, “A New Set of Chemical Starting Points with Plasmodium falciparum Transmission-Blocking Potential for Antimalarial Drug Discovery” (PLoS ONE, 2015)
Among all 13,000 compounds or so, about 3,200 (25%) showed an effect of 50% or more. The list shows a part of the results.

tested on: P. falciparum stage V gametocytes; set-up: BacTiter-Glo ATP luminescence viability of purified stage V gametocytes in 384-well plates, per cent inhibition versus DMSO; settings: 48 h, 5 µM; inhibitor

Compound	% Inhibition
COc1ccc2nccc([C@@H](O)CN3CCC(NCc4ccc(OC)c(NC(C)=O)c4)CC3)c2c1 [TCMDC-141564]	-24.43%
CCc1ccc(C2CCN(CCCCNC(=O)c3ccc(NC(=O)c4ccc(Cl)cc4)cc3)CC2)c(OCC(=O)OC)c1 [TCMDC-138707]	40.9%
CCCCCCCN1CC[C@@H](CCCc2ccnc3ccc(OC)cc23)[C@@H](CNC)C1 [TCMDC-139875]	105.4%
FC(F)(F)c1ccc(CNCC2CCN(Cc3ccc4c(c3)OCO4)CC2)cc1 [TCMDC-141674]	9.475%
Cc1noc(-c2ccccc2)c1NC(=O)N1CCN(CCCCCCNC(=O)/C=C/c2ccc(Cl)c(Cl)c2)CC1 [TCMDC-135892]	75.05%
COc1cc(NC(=O)c2c(-c3c(F)cccc3Cl)noc2C)c(OC)cc1Cl [TCMDC-123635]	20.08%
O=C(NC1CCN(c2ccnc3cc(Cl)ccc23)C1)c1ccc(F)cc1F (centres unmarked) [TCMDC-133659]	10.53%
O=C(Nc1cccc(C(F)(F)F)c1)c1ccc(S(=O)(=O)NCC2CCN(CC3CCCCC3)CC2)cc1 [TCMDC-132776]	87.8%
COc1cc(C(=O)N2CCOC(CCN3CCC(Cc4ccc(F)cc4)CC3)(c3ccc(Cl)c(Cl)c3)C2)cc(OC)c1OC (centres unmarked) [TCMDC-135568]	-27.28%
Oc1cc(Nc2ccnc3ccc(I)cc23)c(F)cc1Cl [TCMDC-138500]	-12.42%
CCN(CC)S(=O)(=O)c1ccc(C(C)NC(=O)c2ccccc2COc2ccccc2)cc1 (centres unmarked) [TCMDC-125332]	39.64%
CCN(CC)CCCC(C)Nc1cc(C=Cc2ccc([N+](=O)[O-])cc2)nc2ccc(OC)cc12.O=P(O)(O)O (stereo not drawn) [TCMDC-124247]	98.87%
Cc1c(CCc2cccc(F)c2F)[nH]c2ccccc2c1=O [TCMDC-141293]	23.35%
COc1ccc2ncc(F)c(CCN3CC[C@H](NC(=O)c4ccc5c(n4)NC(=O)CS5)[C@H](O)C3)c2n1 [TCMDC-135907]	-25.82%
CC(C)CNCc1cccc(-c2ccc(CN(C(=O)NCCc3ccccc3)C3CCN(Cc4ccccc4)CC3)cc2)c1 [TCMDC-140622]	85.53%
Cc1c(Cn2ncc(N3CCC(N)CC3)c(Cl)c2=O)cccc1NC(=O)Nc1ccc(-c2ccccc2)cc1 [TCMDC-141931]	109.1%
CN(C)Cc1ccc(-c2ccc3c(Nc4ccc(Cl)cc4F)ccnc3c2)o1 [TCMDC-138389]	51.2%
O=C(Nc1ccc(F)c(C(F)(F)F)c1)NC1CCN(CCCCCNC(=O)C2CC2c2ccc(Cl)c(Cl)c2)CC1 (centres unmarked) [TCMDC-136259]	97.75%
CS(=O)(=O)CCNCc1cc(-c2cc3ncnc(Nc4ccc(OCc5cccc(F)c5)c(Cl)c4)c3s2)cs1 [TCMDC-138726]	-0.4482%
CC(C)c1ccc(CN2CCC(CNC(=O)c3cc(-c4cccc(F)c4)cs3)C2)cc1 (stereo not drawn) [TCMDC-134437]	107.7%
CCOc1ccc(Nc2nc(N)c3ccccc3n2)cc1.Cl [TCMDC-123748]	31.55%
CC(C)CN1CCC(COc2ccc3ncn(-c4cc(O[C@H](C)c5ccccc5C(F)(F)F)c(C(N)=O)s4)c3c2)CC1 [TCMDC-135856]	86.18%
Cc1ccccc1C1CCN(C2CCC(NC(=O)c3cc4cc(C(C)C)ccc4[nH]3)CC2)CC1 (stereo not drawn) [TCMDC-133554]	15.06%
Cc1sc(NC(=O)c2ccc([N+](=O)[O-])cc2Cl)c(C(N)=O)c1C [TCMDC-125749]	-6.756%

Compound	% Inhibition
O=c1cc(NCCCNCc2cc(F)cc(C(F)(F)F)c2)[nH]c2ccccc12 [TCMDC-139726]	25.21%
C#CC[C@@H](NC(N)=O)C(=O)O [TCMDC-131404]	-1.405%
Cc1cccc2[nH]c(-c3ccc(-c4ccc(NC(=O)Nc5ccc(F)c(F)c5F)cc4)cc3)nc12 [TCMDC-133232]	3.128%
CCCCOc1ccc(/C=C/c2ccc(-c3c(C)[nH]c(C)c(Cl)c3=O)s2)cc1 [TCMDC-136086]	60.63%
Cc1cc(C)cc(OCC(O)CN(Cc2cc(Cl)cc(Cl)c2)C(=O)Nc2ccc([N+](=O)[O-])cc2)c1 (stereo not drawn) [TCMDC-141478]	-6.134%
CN(C)c1ccc(CN2CCC(NC(=O)c3ccc(-c4cccc(F)c4)s3)CC2)cc1 [TCMDC-134327]	-0.6628%
CC(C)(C)c1ccc(Cn2nc(C(=O)N3CCN(C(=O)C4CCCO4)CC3)c3ccccc32)cc1 (stereo not drawn) [TCMDC-134381]	-2.653%
O=C1CSc2ccc(CNC3CCN(CCc4c(Cl)cnc5ccc(Cl)cc45)CC3)nc2N1 [TCMDC-141959]	32.4%
COc1cccc(-c2nn(C)c3sc(C(=O)NCCN4CCN(c5ccccc5F)CC4)cc23)c1 [TCMDC-123585]	-24.43%
NC1=NC(c2ccccc2)(c2ccccn2)C(=O)N1CCCc1ccccc1 (centres unmarked) [TCMDC-136603]	9.29%
NC1=NC2(CCCCC2)N(OCCCCCCc2ccccc2)C(N)=N1 [TCMDC-131605]	26.32%
CCC[C@@H]([C@@H](CC1CCCCC1)C(=O)N[C@H](C(=O)Nc1nccs1)C(C)(C)SCCNC(=O)OCc1ccccn1)N(O)C=O [TCMDC-137794]	19.2%
CCOC(=O)N1CCN(CCCNc2c3ccccc3nc3ccccc23)CC1.Cl [TCMDC-137544]	15.5%
O=C(Nc1ccc(-c2ccc(-c3nc4cc(C(F)(F)F)ccc4[nH]3)s2)cc1)c1ccoc1 [TCMDC-136842]	-23.12%
C=CCOC(=O)N1CCC(CNCc2ccc(-c3cccc(-c4nc5cccc(C)c5[nH]4)c3)cc2)C1.O=C(O)C(F)(F)F (centres unmarked) [TCMDC-133039]	9.6%
CCc1ccc(-c2cnc(N)c3cc(-c4ccnc(N)n4)ccc23)cc1 [TCMDC-134546]	12.63%
CCOC(=O)C1=C(C)N=c2sc(=Cc3cc(Cl)ccc3O)c(=O)n2C1c1ccc2c(c1)OCO2 (stereo not drawn) [TCMDC-124113]	66.04%
COc1ccc2nccc([C@@H](O)CN3CCC(NC(=O)c4cc5cccnc5[nH]4)CC3)c2c1 [TCMDC-140768]	6.193%
Cc1cc2c(cc1C(F)(F)F)N(C(=O)Nc1ccc(C(=O)NC3CCN(Cc4ccccc4)C3)cc1)CC2 (centres unmarked) [TCMDC-139871]	23.78%
N#Cc1ccc(/C=C/C(=O)NCCCCCN2CCN(C(=O)Nc3ccc(Cl)c(C(F)(F)F)c3)CC2)cc1 [TCMDC-136098]	-6.45%
Nc1nc(-c2ccccn2)nc(-n2nc(-c3cccc(C(F)(F)F)c3)cc2N)n1 [TCMDC-134026]	76.36%
CCN1CCN(C(=O)NC(C(=O)N(C)Cc2ccc(-c3ccc(C(F)(F)F)cc3)cc2)c2cccs2)C(=O)C1=O (stereo not drawn) [TCMDC-141576]	23.66%
CCCc1cc(=O)[nH]c(-n2nc(C)cc2NC(=O)CC(c2ccccc2)c2ccccc2)n1 [TCMDC-124940]	43.65%
CCOc1cc(C(=O)Nc2ccccc2N2CCN(S(C)(=O)=O)CC2)cc(OCC)c1OCC [TCMDC-124994]	1.091%

Compound	% Inhibition
Cc1cccc2nc(-c3ccc(-c4ccc(CNCc5cccc(N)c5)cc4)s3)[nH]c12.O=C(O)C(F)(F)F [TCMDC-132932]	-65.22%
CCNc1cc(C(=O)N[C@@H](Cc2ccccc2Cl)[C@H](O)CNC2CCCCC2)cc(N2CCCCS2(=O)=O)c1 [TCMDC-135223]	16.84%
CC(C)CC(=O)N1CCNC[C@@H]1C(=O)NC1CC1 [TCMDC-141241]	28.73%
O=c1ccc2ncc(Cl)c3c2n1CC3CN1CCC(NCc2cc3c(cn2)OCCO3)CC1 (centres unmarked) [TCMDC-135967]	20.98%
Cn1c(NC(=O)C2CCC(CNC(=O)c3ccc(O)c(-c4ccc(Cl)c(Cl)c4)c3)CC2)nc2ccccc21 (stereo not drawn) [TCMDC-140897]	13.96%
O=C(NCCc1ccc(Cl)c(Cl)c1)C1CCCN(C(=O)c2ccc(O)c(-c3ccc(Cl)c(Cl)c3)c2)C1 (centres unmarked) [TCMDC-140892]	-3.917%
N#Cc1cc(C(=O)Nc2ccccc2)c(N)nc1SCC(=O)NC(c1ccccc1)c1cccs1 (centres unmarked) [TCMDC-124880]	-24.84%
Cn1cnc2c(SCc3ccccc3OCc3ccccc3)ncnc21 [TCMDC-136495]	-28.48%
CCOc1ccc2nc(C)cc(NN=Cc3cccc(C)n3)c2c1 [TCMDC-142050]	48.92%
Cc1nnc(-c2cccc(Nc3ccnc4cc(-c5nccs5)ccc34)c2)o1 [TCMDC-138335]	93.46%
C=CCNC(=O)CCCN=C(N)N [TCMDC-131668]	6.787%
COc1ccccc1N(C)CCNc1cc(C)nc(Nc2ccc(C)cc2)n1 [TCMDC-133456]	-44.09%
CCc1cn(C)c2c(N3CCCC3=O)cc(C(=O)N[C@@H](Cc3ccccc3)[C@H](O)CNC3CCCCC3)cc12 [TCMDC-135198]	56.93%
Cc1ccc(Cn2nc(Cl)c(N3CCNCC3)cc2=O)cc1NC(=O)Nc1ccc(-c2ccccc2)cc1 [TCMDC-141698]	114.4%
COc1ccc2nccc([C@@H](O)CN3CCC(NCc4ccc5c(c4)oc(=S)n5C)CC3)c2c1 [TCMDC-141186]	1.23%
Cc1nc(N2CCC(C)CC2)c2c3c(sc2n1)CCCC3 [TCMDC-125646]	3.329%
CCC(C)CN1CCC(N(C)c2cc(NC(=O)c3ccc(F)cc3)ccn2)CC1 (centres unmarked) [TCMDC-134951]	19.56%
CCOc1cc(NCCCNc2ncc([N+](=O)[O-])cc2C)nc2ccccc12 [TCMDC-139265]	-18.92%
Cc1nc(-c2ccc(-c3ccc(NC(=O)c4coc5ccc(N6CC(C)NC(C)C6)cc45)cc3)c(C)c2)no1 (stereo not drawn) [TCMDC-141309]	-4.933%
CSc1ccccc1NC(=S)NC1CCN(CCCCCNC(=O)/C=C/c2ccc(Cl)c(Cl)c2)CC1 [TCMDC-139391]	14.69%
Cc1nc(-c2ccc(-c3ccc(C(=O)Nc4ccc(C(C)C)c(OCCN(C)C)c4)cc3)c(C)c2)no1 [TCMDC-138990]	-34.94%
CC[C@H]1CN2CC[C@H]1C[C@H]2[C@H](O)c1cc(/C=C/c2ccc(F)cc2)nc2ccc(OC)cc12 [TCMDC-141367]	91.47%
COc1cc(CC(C)NCC(O)c2cccc(C(F)(F)F)c2)ccc1OCc1ccccc1 (centres unmarked) [TCMDC-131479]	14.56%
